# Bioassay records deposited in PubChem by National Center for Advancing Translational Sciences (NCATS).
# JMJD2A Tudor: JMJD2A Tudor domain (human) inhibition; AID 504339; AlphaScreen JMJD2A-Tudor / H3K4me3 peptide binding; 390,000 compounds, 4.4% hits; Potency, µM (series often up to 114 µM), for the others: at the top dose activity change, negative = inhibition, actives largely listed as inhibitors; O75164; further: on the % scale 0 is the no-effect control and ±100 the full control effect; nearly all actives have a fitted effect of over 50% in size
# BAZ2B inh: blocks human BAZ2B | AlphaScreen BAZ2B-H3K14Ac peptide displacement | Potency, µM (highest dose often 114 µM), for the others: at the highest dose activity change, negative = inhibition, usual class: inhibitors | 360,000 compounds, 4.4% hits | AID 504333; further: on the % scale 0 is the no-effect control and ±100 the full control effect; nearly all actives have a fitted effect of over 60% in size
#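 AlphaScreen luminescence quantifies BAZ2B engagement of H3K14Ac peptide; the protein and biotinylated peptide are both at 50 nM final, buffer PBS pH 7.4 with 0.01% Tween-20, all steps at room temperature.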
# HP1b binding inh: inhibitors of HP1-beta chromodomain binding to methylated histone tails. AID 540317. Potency, µM (series often up to 114 µM), for inactives: at the highest dose activity change, negative = inhibition, hits mostly inhibitors. AlphaScreen HP1-beta / biotin-H3K9me3 peptide binding. P83916. 390,000 compounds, 0.56% hits; further: nearly all actives have a fitted effect of over 70% in size
#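 Compound inhibition of the preformed complex between 50 nM HP1-beta and 50 nM biotinylated H3K9me3 peptide was read by AlphaScreen. Buffer was PBS pH 7.4 with 0.01% Tween-20. Incubations ran 30 min at room temperature, with 10 ug/mL donor/acceptor beads.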
# G9a block: G9a (human) methyltransferase inhibition. 350,000 compounds, 8.8% hits. Potency, µM (series often up to 102 µM), inactives show at the highest dose activity, negative = inhibition, hits mostly inhibitors. G9a H3K9 monomethylation, AlphaScreen, 2 h. Q96KQ7; further: on the % scale 0 is the no-effect control and ±100 the full control effect; nearly all actives have a fitted effect of over 75% in size
#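 Chemiluminescent proximity detection of H3K9 monomethylation, read after 10 min bead incubation in the dark. Reaction: 20 nM G9a, 500 nM biotin-H3K9 peptide, 20 uM SAM cofactor, 2 h, room temperature, following 15 min enzyme-compound preincubation.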
# L3MBTL1 block: L3MBTL1 (human) inhibition. AlphaScreen L3MBTL1–H3K9me1 peptide binding. Potency, µM (series often up to 57.1 µM), inactives show at the highest dose activity, negative = inhibition, most hits filed as inhibitors. 230,000 compounds, 0.66% hits. AID 485360; further: on the % scale 0 is the no-effect control and ±100 the full control effect; nearly all actives have a fitted effect of over 60% in size
#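 AlphaScreen assay: L3MBTL1 (50 nM final) was preincubated 30 min at room temperature with biotinylated H3(1-15)K9me1 peptide (75 nM final), then 30 min with library compounds; streptavidin donor and nickel chelate acceptor beads (10 ug/mL final) added, 30 min dark.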
# * hit, by the source's call; ? = inconclusive; · = no result given; ! = not active in a repeat; [ ] = remark or other dose. The list is not random: actives were taken first. Their share in the collection is about 11%. The call rests on the fitted dose curve; in most records, active means well fitted inhibition curve with a large enough effect; inconclusive means small, poorly fitted or top-dose-only effect; inactive means no such curve, though single readings can be large or run the other way. Potency means the concentration at half of the fitted maximal effect.
SMILES,JMJD2A Tudor,BAZ2B inh,HP1b binding inh,G9a block,L3MBTL1 block
CC1=C(c2ccccc2)[N+](=O)C2(CCCC2)N1[O-],-11.4%,1.9%,13.2%,-23.0%[59 µM],3.8%
CCOC(=O)c1c(C)[nH]c(C(=O)N/N=C\c2ccccc2O)c1C,-22.1%,12.2%,11.1%,15.2%,-7.0%
Cc1ccc(C)c(NC(=O)C(Sc2nnc(-c3cccs3)o2)c2ccccc2)c1 (configuration not stated),-21.9%,1.8%,?,79.4µM*,12.7%
CSc1nncc(/C(C)=N\Nc2ccccc2C)n1,-29.3%,-2.5%,-21.3%,2.51µM*,·
Nc1nonc1-n1nnc(C(=O)N/N=C\c2cccc(Cl)c2)c1CN1CCOCC1,-12.0%,-0.5%,21.5%,39.8µM*,·
CCN(CC)C(C)CN1c2ccccc2Sc2ccccc21 (configuration not stated),·,·,·,5.01µM*!,·
COc1ccc(NC(=S)NNC(=O)C2CC2c2ccc(C)cc2)cc1 (configuration not stated),8.2%[57.1 µM],-3.7%,23.2%,44.7µM*,-8.9%
Cc1c(Cl)cccc1NC(=O)CSc1nc(=O)[nH]c2c1CCC2,-8.4%,-8.6%,-5.3%,21.6%[59 µM],·
Cc1ccccc1CNS(=O)(=O)c1c(C(=O)N2CCCCC2)c(C)n(C)c1C,-20.6%,-18.0%,19.5%,15.3%[59 µM],·
COc1cccc(-c2cn3c(n2)sc2cc(C(=O)NCCc4ccc(OC)c(OC)c4)ccc23)c1,-22.7%,-17.6%,-3.8%,-0.8%[59 µM],·
CC(C)(C)CC(C)(C)N1CNC(=S)NC1,-7.7%,-4.1%,30.6%,44.7µM*,-11.0%
Cc1nc2cccnc2n1C1CCN(S(=O)(=O)c2ccc(C(C)C)cc2)CC1,-19.2%,?,9.2%,-3.6%[59 µM],·
CN(C(=O)c1cccc(C#N)c1)c1nnc(-c2ccncc2)s1,-4.8%,-1.3%,45.9%,?,0.1%
CC1CC(C)(C)NC(=S)N1CCCC(=O)NCCc1ccc(Cl)cc1 (configuration not stated),-8.8%,-14.5%,33.7%,-27.8%,6.9%
O=C1/C(=C/c2ccncc2)SC(=S)N1N1CCOCC1,-20.8%,-33.0%,-14.5%,-124.0%[59 µM],·
CCN1CCN(C(=S)c2ccc(SC)cc2)CC1,-17.1%,3.2%,?,39.8µM*,·
CCN(CC(=O)Nc1ccccc1C(F)(F)F)C(=O)C1CSC2(C)CCC(=O)N12 (configuration not stated),-8.5%,8.4%,14.0%,5.8%[12.7 µM],2.8%
COc1ccc(NC(=O)CSc2nnc(Cc3cccs3)n2-c2ccc(C)cc2)cc1,?,-7.4%,-1.9%,35.5µM*,·
COc1cccc(/C=C2\SC(=S)N(CC3CCCO3)C2=O)c1 (configuration not stated),?,8.91µM*,-51.6%,28.2µM*,-28.3%
Cc1ccc(NC(=O)c2nccnc2C(=O)O)cc1C,-31.9%,?,20.4%,44.7µM*,·
Cc1ccc2cc(C=C(C#N)C#N)c(N3CCCCC3)nc2c1,?,?,?,44.7µM*,6.9%
N#Cc1ccc(S(=O)(=O)NC2CC2)cc1,-7.0%,?,31.5%,7.94µM*,·
CCN(C(=O)CSc1nnc2ccccn12)c1c(N)n(Cc2ccccc2)c(=O)[nH]c1=O,2.4%,5.4%,52.5%,50.1µM*,7.6%
COc1cccc(N2CCN(C(=O)c3cnc4c(-c5ccccc5)c(C)nn4c3C)CC2)c1,-20.7%,-37.4%,-8.9%,8.3%[59 µM],·
CC(=O)Nc1ccc(Nc2nc(-c3sc(NC(C)=O)nc3C)cs2)cc1,?,50.1µM*,-12.6%,50.1µM*,2.2%
SMILES,JMJD2A Tudor,BAZ2B inh,HP1b binding inh,G9a block,L3MBTL1 block
COc1cc(C2C(C(=O)c3ccc(C)o3)=C(O)C(=O)N2c2cc(C)on2)ccc1O (configuration not stated),?,?,5.0%,44.7µM*,-3.7%
Clc1cccc(CN2CCSCC2)c1,22.4µM*,?,?,-30.4%[0.501 µM],-2.7%[2.29 µM]
CCOCCCn1c(SCC(=O)Nc2cc(C)ccc2C)nc2c(oc3ccccc32)c1=O,-7.6%,2.3%,25.6%,-3.5%[59 µM],·
COc1cccc(/C=N/n2c(C)nc3ccccc3c2=O)c1O,-12.1%,-20.9%,18.8%,?,5.6%
CCc1nnc(NCC(=O)N2CCc3ccccc32)s1,14.4%[11.4 µM],?,-7.9%,14.1µM*,-4.2%
O=[N+]([O-])c1ccc(Nc2cccc(F)c2)nc1,-11.3%,-20.2%,31.1%,50.1µM*,-7.3%
O=S(=O)(O)c1c(NS(=O)(=O)c2ccccc2)ccc2ccccc12,89.1µM*,·,15.9%,·,·
CCN(CC)S(=O)(=O)c1ccc(N/N=C/c2ccc(O)cc2O)nc1,-28.4%,25.1µM*,36.7%,17.5%[59 µM],?
Cc1ccc(NC(=O)c2ncn(-c3ccccc3)n2)cc1Cl,-17.1%,1.0%,8.0%,12.6%[59 µM],·
O=S(=O)(c1ccccc1)c1nc(-c2ccccc2)oc1N1CCCCC1,?,?,-14.2%,22.4µM*,·
COc1ccc(N2CCN(c3ncnc4sc(C(=O)NCC5CCCO5)c(C)c34)CC2)cc1 (configuration not stated),?,-22.0%,-19.5%,39.8µM*,·
O=S(=O)(NC1CCCC1)c1ccc(S(=O)(=O)NC2CCCC2)cc1,-4.1%,-4.1%,36.8%,12.0%,-10.5%
O=C(Nc1ccc(N2CCCC2)cc1)c1cc(Br)ccc1Cl,?,-34.3%,5.1%,8.91µM*,-11.4%
CCOC(=O)c1cnc2ccc(C(=O)OC)cc2c1Nc1ccccc1CC,8.3%,46.8%,56.9%,22.6%[59 µM],·
CC(C)CN(CC(C)C)C1=N/C(=C\c2ccco2)C(=O)N1c1ccccc1,-21.9%,-28.5%[57.1 µM],-12.2%,?,-15.2%
O=[N+]([O-])c1ccc(S(=O)(=O)CC(CN2CCCCC2)N2CCCCC2)cc1 (configuration not stated),-18.5%,-21.6%,12.1%,35.5µM*,-1.0%
COc1ccccc1C(=O)NC(=S)N1CCc2ccccc21,?,-35.8%,0.7%,44.7µM*,-4.1%[11.4 µM]
C[C@@H](C(=O)Nc1ccc2ccccc2c1)[C@@H]1C[C@@]1(C)[C@@H](NC(=O)c1cnccn1)c1ccccc1,-11.4%,-5.5%,38.1%,50.1µM*,-12.3%
CC(=O)Nc1ccc(-c2csc(N/N=C(/C)c3ccccc3)n2)cc1,?,?,-16.6%,17.8µM*,·
CCCCN(CCCC)CCNC(=O)c1cc(=O)[nH]c2ccc(S(=O)(=O)N3CCCCCC3)cc12,-13.1%,-5.2%,28.3%,2.7%[59 µM],·
COc1cccc(C2=Nn3c(nnc3-c3ccc(OC)cc3OC)SC2)c1,-20.0%,·,·,·,·
CCc1ccc(S(=O)(=O)Nc2ccc3[nH]c(=O)sc3c2)cc1,-15.0%,-3.8%,19.7%[57 µM],-35.4%[59 µM],·
